Data taken from PubChem BioAssay (Tox21).
“And” between values parts separate entries of the source, which are not always exact repeats. Identical values can stand only once. Inconclusive results are not listed. Entries that show only a call come without a potency. The source holds several records for some structures; these can differ, active in one and inactive in another. The source made the active and inactive calls. Unless noted, calls follow the shape of the dose curve; as a rule, active = well fitted curve in the direction sought with a large enough effect in the repeat runs; inconclusive = weak or mixed curves; inactive = no such curve, though single readings can be large; an effect the other way counts as inactive or inconclusive.

How the values were obtained:
[1] = qHTS assay to identify small molecule agonists of the hypoxia (HIF-1) signaling pathway - cell viability counter screen (AID 1224844; calls by dose curve; also: nearly all actives have a fitted effect of over 50% in size)
Method in brief: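 Viability counter screen: HRE-bla ME-180 cells plated 5 hrs before compound addition, treated 17 hrs at 37C and 5% CO2, then CellTiter-Glo added after the FRET reporter read; luminescence after 30 min.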

[2] = qHTS assay to identify small molecule agonists of H2AX (AID 1224845; active = well fitted activation curve with a large enough effect in the signal ratio in the repeat runs, not every such curve was filed as active; the % refers to the signal ratio)
Method in brief: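 Wild-type CHO-K1 cells plated overnight, then exposed 3 hr at 37C to compounds at 15 concentrations (0.76% DMSO). Lysed, then HTRF anti-pH2AX(S139)-cryptate/anti-H2AX-d2 detection after 24 hr at room temperature; emissions 665 and 620 nm.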

[3] = qHTS assay to identify small molecule agonists of the hypoxia (HIF-1) signaling pathway (AID 1224846; active = well fitted activation curve with a large enough effect in the signal ratio in the repeat runs, not every such curve was filed as active; the % refers to the signal ratio)
Method in brief: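 Agonist mode reporter screen. ME-180 cells stably expressing bla under HRE control received test compounds in DMSO for 17 hrs (37C, 5% CO2), and beta-lactamase activity was then detected with the CCF4-AM FRET substrate.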

[4] = qHTS assay to identify small molecule agonists of H2AX - cell viability counter screen (AID 1224847; calls by dose curve; also: top concentration of the series differs between compounds; nearly all actives have a fitted effect of over 30% in size)
Method in brief: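 We seed wild-type CHO-K1 cells overnight, treat them for 3 hr at 37C with compounds in 15-concentration series, and quantify remaining viability by CellTiter-Glo luminescence.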

[5] = qHTS assay to identify small molecule antagonists of the estrogen related receptor (ERR) signaling pathway from Tox21 library (AID 1224848); also: nearly all actives have a fitted effect of over 50% in size; also: potency is read from the fitted curve at half-maximal effect
Method in brief: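 First, 2,000 ERR cells per well were plated and held 6 h at 37 C/5% CO2. Next, compounds in DMSO were pinned in and left 18 h at 37 C. Finally, ONE-Glo was added and luminescence read after 30 min at room temperature.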

[6] = qHTS assay to identify small molecule agonists of the estrogen related receptor (ERR) signaling pathway from Tox21 library (AID 1224849; calls by dose curve; also: nearly all actives have a fitted effect of over 15% in size); conditions: ERR reporter cell line, ONE-Glo luciferase, 18 h
Method in brief: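 Quantitative HTS in agonist format: NTP ERR cell line, compounds transferred in DMSO after 6 h plating, 18 h incubation at 37 C, ONE-Glo luminescence endpoint.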

[7] = qHTS RealTime-Glo MT Cell Viability Assay in HepG2 cells - 24 hour (AID 1224867); also: nearly all actives have a fitted effect of over 50% in size
Method in brief: (§1)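 Compound treatment began 5 h after plating HepG2 cells (600/well) with NanoLuc luciferase and prosubstrate. Plates stayed at 37 C for 40 h; luminescence was captured at six time points, 0 h through 40 h.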

[8] = qHTS RealTime-Glo MT Cell Viability Assay in HEK293 cells - 32 hour (AID 1224868); also: nearly all actives have a fitted effect of over 50% in size; also: potency is read from the fitted curve at half-maximal effect
Method in brief: (§2)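 Quantitative high-throughput screen of the Tox21 10K library in HEK293: cells and RealTime-Glo reagents plated together, compound added at 5 h, luminescence monitored through 40 h at 37 C.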

[9] = A CellTox Green Cytotoxicity Assay to monitor cytotoxicity in HEK293 cells - 0 hour (AID 1224869); also: nearly all actives have a fitted effect of over 50% in size
Method in brief: (§3)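 Dead-cell fluorescence measured kinetically: asymmetric cyanine dye, HEK293, 600 cells/well, 5 h settle, 23 nL cpd/DMSO, 37 C, reads 0–40 h every 8 h.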

[10] = qHTS RealTime-Glo MT Cell Viability Assay in HepG2 cells - 40 hour (AID 1224870); also: nearly all actives have a fitted effect of over 50% in size
Method in brief: (§4)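 HepG2 cells mixed with RealTime-Glo MT reagents (NanoLuc plus cell-permeant prosubstrate) were seeded at 600 cells/well, incubated 5 h at 37 C/5% CO2, then pinned with compounds in DMSO; nonlytic luminescence tracked viability during 40 h treatment.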

[11] = A CellTox Green Cytotoxicity Assay to monitor cytotoxicity in HEK293 cells - 40 hour (AID 1224871); also: nearly all actives have a fitted effect of over 45% in size; also: potency is read from the fitted curve at half-maximal effect
Method in brief: as §3

[12] = qHTS RealTime-Glo MT Cell Viability Assay in HEK293 cells - 16 hour (AID 1224872); also: nearly all actives have a fitted effect of over 50% in size; also: potency is read from the fitted curve at half-maximal effect
Method in brief: as §2

[13] = qHTS RealTime-Glo MT Cell Viability Assay in HepG2 cells - 8 hour (AID 1224873); also: nearly all actives have a fitted effect of over 55% in size
Method in brief: as §4

[14] = A CellTox Green Cytotoxicity Assay to monitor cytotoxicity in HEK293 cells - 24 hour (AID 1224875); also: nearly all actives have a fitted effect of over 45% in size
Method in brief: as §3

[15] = A CellTox Green Cytotoxicity Assay to monitor cytotoxicity in HepG2 cells - 16 hour (AID 1224876); also: nearly all actives have a fitted effect of over 45% in size
Method in brief: (§5)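 First, HepG2 cells (600/well) mixed with reagent were plated; second, after 5 h at 37 C they received compounds via pintool; third, fluorescence was measured at 0 h through 40 h at 8 h intervals.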

[16] = qHTS RealTime-Glo MT Cell Viability Assay in HepG2 cells - 32 hour (AID 1224877); also: nearly all actives have a fitted effect of over 55% in size
Method in brief: as §1

[17] = A CellTox Green Cytotoxicity Assay to monitor cytotoxicity in HepG2 cells - 24 hour (AID 1224878); also: nearly all actives have a fitted effect of over 45% in size
Method in brief: as §5

[18] = A CellTox Green Cytotoxicity Assay to monitor cytotoxicity in HepG2 cells - 40 hour (AID 1224879); also: nearly all actives have a fitted effect of over 40% in size
Method in brief: as §5

[19] = qHTS RealTime-Glo MT Cell Viability Assay in HEK293 cells - 0 hour (AID 1224880)
Method in brief: (§6)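 600 HEK293 cells per well, dispensed already mixed with RealTime-Glo MT reagents. Compound dosing came 5 h later. The same wells were read for luminescence at 0, 8, 16, 24, 32 and 40 h of exposure at 37 C.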

[20] = qHTS RealTime-Glo MT Cell Viability Assay in HEK293 cells - 40 hour (AID 1224874); conditions: RealTime-Glo luminescence; max response: stronger effect = lower value; also: nearly all actives have a fitted effect of over 50% in size; also: potency is read from the fitted curve at half-maximal effect
Method in brief: as §6

N#CCC(=O)O
Potency [1]: inactive | Potency [2]: inactive | outcome [3]: inactive | Potency [4]: inactive | Potency [5]: inactive | activity change, positive = activation ([6]; at 92.4 µM (top of the series)): 4.35% (inactive) and -0.59% (inactive) | Potency [7]: inactive | Potency [8]: inactive | Potency [9]: inactive | Potency [10]: inactive | Potency [11]: inactive | Potency [12]: inactive | Potency [13]: inactive | Potency [14]: inactive | Potency [15]: inactive | Potency [16]: inactive | Potency [17]: inactive | Potency [18]: inactive | Potency [19]: inactive

CC(=O)OC(C)(C)C1CC=C(C)CC1 (centres undefined)
Potency [1]: inactive | Potency [2]: inactive | outcome [3]: inactive | Potency [4]: inactive | Potency [5]: inactive | activity change, positive = activation ([6]; at 92.4 µM (top of the series)): 5.97% (inactive) and -1.38% (inactive) | Potency [7]: inactive | Potency [8]: inactive | Potency [9]: inactive | Potency [10]: inactive | Potency [11]: inactive | Potency [12]: inactive | Potency [13]: inactive | max response [20]: 3.8% (inactive) and -15.5% (inactive) | Potency [14]: inactive | Potency [15]: inactive | Potency [16]: inactive | Potency [17]: inactive | Potency [18]: inactive | Potency [19]: inactive

COC(=O)OC
Potency [1]: inactive | Potency [2]: inactive | outcome [3]: inactive | Potency [4]: inactive | Potency [5]: inactive | activity change, positive = activation ([6]; at 92.4 µM (top of the series)): 8.59% (inactive) and 5.73% (inactive) | Potency [7]: inactive | Potency [8]: inactive | Potency [9]: inactive | Potency [10]: inactive | Potency [11]: inactive | Potency [12]: inactive | Potency [13]: inactive | max response [20]: 8.45% (inactive) and 1.69% (inactive) | Potency [14]: inactive | Potency [15]: inactive | Potency [16]: inactive | Potency [17]: inactive | Potency [18]: inactive | Potency [19]: inactive

O=Cc1ccc(CO)o1
Potency [1]: inactive | Potency [2]: inactive | outcome [3]: inactive | Potency [4]: inactive | Potency [5]: inactive | activity change, positive = activation ([6]; at 92.4 µM (top of the series)): 0.746% (inactive) and -3.97% (inactive) | Potency [7]: inactive | Potency [8]: inactive | Potency [9]: inactive | Potency [10]: inactive | Potency [11]: inactive | Potency [12]: inactive | Potency [13]: inactive | Potency [14]: inactive | Potency [15]: inactive | Potency [16]: inactive | Potency [17]: inactive | Potency [18]: inactive | Potency [19]: inactive

OCCOCCOCCOCCOCCO
Potency [1]: inactive | Potency [2]: inactive | outcome [3]: inactive | Potency [4]: inactive | Potency [5]: inactive | activity change, positive = activation ([6]; at 92.4 µM (top of the series)): 2.04% (inactive) and 4.48% (inactive) | Potency [7]: inactive | Potency [8]: inactive | Potency [9]: inactive | Potency [10]: inactive | Potency [11]: inactive | Potency [12]: inactive | Potency [13]: inactive | max response [20]: 2.45% (inactive) and 0.674% (inactive) | Potency [14]: inactive | Potency [15]: inactive | Potency [16]: inactive | Potency [17]: inactive | Potency [18]: inactive | Potency [19]: inactive

C=CC(C)(C)C
Potency [1]: inactive | Potency [2]: inactive | outcome [3]: inactive | Potency [4]: inactive | Potency [5]: inactive | activity change, positive = activation ([6]; at 92.4 µM (top of the series)): 1.24% (inactive) and -3.33% (inactive) | Potency [7]: inactive | Potency [8]: inactive | Potency [9]: inactive | Potency [10]: inactive | Potency [11]: inactive | Potency [12]: inactive | Potency [13]: inactive | max response [20]: 1.9% (inactive) and -10.6% (inactive) | Potency [14]: inactive | Potency [15]: inactive | Potency [16]: inactive | Potency [17]: inactive | Potency [18]: inactive | Potency [19]: inactive

CCCCCCC(=O)O
Potency [1]: inactive | Potency [2]: inactive | outcome [3]: inactive | Potency [4]: inactive | Potency [5]: inactive | activity change, positive = activation ([6]; at 92.4 µM (top of the series)): 5.44% (inactive) and -1.64% (inactive) | Potency [7]: inactive | Potency [8]: inactive | Potency [9]: inactive | Potency [10]: inactive | Potency [11]: inactive | Potency [12]: inactive | Potency [13]: inactive | Potency [14]: inactive | Potency [15]: inactive | Potency [16]: inactive | Potency [17]: inactive | Potency [18]: inactive | Potency [19]: inactive

COc1cc(NC(=O)CC(C)=O)c(OC)cc1Cl
Potency [1]: inactive | Potency [2]: inactive | outcome [3]: inactive | Potency [4]: inactive | Potency [5]: inactive | activity change, positive = activation ([6]; at 92.4 µM (top of the series)): -16.1% (inactive) and -21.5% (inactive) | Potency [7]: inactive | Potency [8]: inactive and 11 µM (active) | Potency [9]: inactive | Potency [10]: inactive | Potency [11]: inactive | Potency [12]: inactive and 21.9 µM (active) | Potency [13]: inactive | Potency [20]: 12.3 µM (active) | max response [20]: -13.4% (inactive) | Potency [14]: inactive | Potency [15]: inactive | Potency [16]: inactive | Potency [17]: inactive | Potency [18]: inactive | Potency [19]: inactive

COc1ccc2cc3[n+](cc2c1OC)CCc1cc2c(cc1-3)OCO2
Potency [1]: inactive | Potency [2]: inactive | outcome [3]: inactive | Potency [4]: inactive | Potency [5]: 976 nM (active) and 3.35 µM (active) | activity change, positive = activation ([6]; at 42.5 µM (top of the series)): -43.6% (inactive) | activity change, positive = activation ([6]; at 92.4 µM (top of the series)): -64.1% (inactive) | Potency [7]: inactive | Potency [8]: 4.93 µM (active) and 10.7 µM (active) | Potency [9]: inactive | Potency [10]: inactive | Potency [11]: 22 µM (active) and 19 µM (active) | Potency [12]: 4.4 µM (active) | Potency [13]: inactive | Potency [20]: 4.4 µM (active) and 9.52 µM (active) | Potency [14]: inactive | Potency [15]: inactive | Potency [16]: inactive | Potency [17]: inactive | Potency [18]: inactive | Potency [19]: inactive

OC[C@H]1O[C@@H](Oc2ccc(O)cc2)[C@H](O)[C@@H](O)[C@@H]1O
Potency [1]: inactive | Potency [2]: inactive | outcome [3]: inactive | Potency [4]: inactive | Potency [5]: inactive | activity change, positive = activation ([6]; at 42.5 µM (top of the series)): 7.9% (inactive) | activity change, positive = activation ([6]; at 92.4 µM (top of the series)): 7.42% (inactive) | Potency [7]: inactive | Potency [8]: inactive | Potency [9]: inactive | Potency [10]: inactive | Potency [11]: inactive | Potency [12]: inactive | Potency [13]: inactive | Potency [14]: inactive | Potency [15]: inactive | Potency [16]: inactive | Potency [17]: inactive | Potency [18]: inactive | Potency [19]: inactive

OB(O)O
Potency [1]: inactive | Potency [2]: inactive | outcome [3]: inactive | Potency [4]: inactive | Potency [5]: inactive | activity change, positive = activation ([6]; at 92.4 µM (top of the series)): 4.58% (inactive) and 4.55% (inactive) | Potency [7]: inactive | Potency [8]: inactive | Potency [9]: inactive | Potency [10]: inactive | Potency [11]: inactive | Potency [12]: inactive | Potency [13]: inactive | max response [20]: 1.85% (inactive) and 3.92% (inactive) | Potency [14]: inactive | Potency [15]: inactive | Potency [16]: inactive | Potency [17]: inactive | Potency [18]: inactive | Potency [19]: inactive
